From PubChem BioAssay (EPA / NIEHS) come the findings set out here.

Where “and” joins values, the source holds several entries; their conditions need not be identical. Equal entries are not always repeated. Results filed as inconclusive are left out. More than one record can exist for a structure, and the calls need not agree. Calls of active or inactive are those of the source. Rule for the calls, unless noted: active = hit-call score of the fitted dose curve at least 0.9, where 1 is the maximum; inactive = score below 0.9.

Assay [1] addresses Retinoic acid receptor RXR-alpha (Homo sapiens) (UniProt P19793). Put plainly: ATG_RXRa_TRANS: Attagene TRANS-FACTORIAL HepG2 Assay for human Retinoid X Receptor alpha (RXRa) (AID 2283012; active = hit-call score of the fitted dose curve at least 0.9, where 1 is the maximum). The method, boiled down:
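Cells (HepG2) carried transiently transfected GAL4-responsive reporter units. Following a 24 h chemical incubation, reporter mRNA induction was read via RT-PCR fragment analysis; DMSO served as negative control and baseline.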

For assay [2], the target named is human Retinoid X Receptor beta (RXRb), RXRB (gene 6257) (UniProt P28702). Put plainly: ATG_RXRb_TRANS: Attagene TRANS-FACTORIAL HepG2 Assay for human Retinoid X Receptor beta (RXRb) (AID 2283013; active = hit-call score of the fitted dose curve at least 0.9, where 1 is the maximum). The method in brief:
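Multiplexed TRANS reporter assay in HepG2; 24 h dosing; reporter mRNA by RT-PCR/CE fluorescence; gain-of-signal relative to DMSO.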

Read-out in assay [3]: E-selectin (Homo sapiens) (UniProt P16581)
The assay can be described thus: BSK_3C_Eselectin: BioMAP Diversity Plus: 3C Assay for Eselectin Biomarker Activity (AID 2283015).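 Note: cell surface E-selectin protein quantified by ELISA 24 h after dosing.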 To be noted: primary human endothelial cells (HUVEC); actives raise or lower the signal. The method in brief:
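E-selectin ELISA readout, fitted bidirectionally relative to DMSO, taken 24 h post-dosing in HUVEC cultures of the 3C system. Overt cytotoxicity tracked with sulforhodamine B staining of parallel wells.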

Read-out in assay [4]: Interleukin-1 alpha (IL1a), IL1A (gene 3552)
The assay can be described thus: BSK_BE3C_IL1a: BioMAP Diversity Plus: BE3C Assay for Interleukin-1 alpha (IL1a) Biomarker Activity (AID 2283016). The following applies: primary human bronchial epithelial cells; actives raise or lower the signal. The method, boiled down: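 Cultures of primary human bronchial epithelial cells receive test chemical. After 24 h, IL-1a is quantified by ELISA, while parallel wells are fixed in TCA and SRB-stained for total protein. Changes in either direction are fitted relative to DMSO.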

Read-out in assay [5]: Monocyte Chemoattractant Protein-1 (MCP1), CCL2 (gene 6347)
Put plainly: BSK_3C_MCP1: BioMAP Diversity Plus: 3C Assay for Monocyte Chemoattractant Protein-1 (MCP1) Biomarker Activity (AID 2283017). The following applies: primary human endothelial cells (HUVEC); actives raise or lower the signal. The method, boiled down:
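MCP-1 was measured by ELISA 24 h after dosing in primary HUVEC 3C cultures and fitted in both directions relative to DMSO; cytotoxicity was checked by SRB total-protein staining in parallel wells.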

Read-out in assay [6]: Monocyte Chemoattractant Protein-1 (MCP1), CCL2 (gene 6347)
Put plainly: BSK_4H_MCP1: BioMAP Diversity Plus: 4H Assay for Monocyte Chemoattractant Protein-1 (MCP1) Biomarker Activity (AID 2283018). The following applies: primary human endothelial cells (HUVEC); actives raise or lower the signal. The method in brief: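 Readout: MCP-1 ELISA on compound-treated HUVEC, sampled 24 h post-dosing. Baseline and negative control DMSO; bidirectional fit. Overt toxicity checked alongside by sulforhodamine B protein staining at time of biomarker measurement.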

Read-out in assay [7]: Human Leukocyte Antigen - DR isotype (HLADR), HLA-DRA (gene 3122)
Put plainly: BSK_3C_HLADR: BioMAP Diversity Plus: 3C Assay for Human Leukocyte Antigen - DR isotype (HLADR) Biomarker Activity (AID 2283019).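 Note: ELISA of cell-surface HLA-DR on HUVEC 24 h after dosing.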 The following applies: primary human endothelial cells (HUVEC); actives raise or lower the signal. The method, boiled down:
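Bidirectional fitting against DMSO was applied to the HLA-DR ELISA signal from human umbilical vein endothelial cells, 24 h post-dose. Cytotoxicity came from parallel SRB total-protein staining; 3C proliferation was counted by SRB at 48 h.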

Read-out in assay [8]: Monokine induced gamma interferon (MIG), CXCL9 (gene 4283)
The assay can be described thus: BSK_3C_MIG: BioMAP Diversity Plus: 3C Assay for Monokine induced gamma interferon (MIG) Biomarker Activity (AID 2283021). The following applies: primary human endothelial cells (HUVEC); actives raise or lower the signal. The method, boiled down: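 After 24 h of treatment, human umbilical vein endothelial cultures (3C system) had their MIG biomarker level determined by ELISA, with DMSO serving as negative control.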

The target in assay [9] is human Vitamin D Receptor (VDR), VDR (gene 7421) (UniProt P11473). Put plainly: ATG_VDR_TRANS: Attagene TRANS-FACTORIAL HepG2 Assay for human Vitamin D Receptor (VDR) (AID 2283022; active = hit-call score of the fitted dose curve at least 0.9, where 1 is the maximum). The method, boiled down: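 Transactivation by an exogenous VDR-Gal4 chimera in transiently transfected HepG2 cells was measured as reporter transcript level 24 hours after chemical treatment. RT-PCR products were analysed by capillary electrophoresis and fitted in the positive direction relative to DMSO.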

The nature of assay [10]: BSK_3C_SRB: Viability Assessment in the BioMAP Diversity Plus: 3C Assay (AID 2283023).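 Note: fitted both ways against DMSO so a hit may be signal rise or drop.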 The following applies: primary human endothelial cells (HUVEC). The method in brief:
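Cytotoxicity readout in parallel HUVEC 3C cultures: after 24 h compound exposure, cells fixed with 10% TCA, stained with 0.1% SRB and read at 560 nm. Gain or loss relative to DMSO fitted.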

Read-out in assay [11]: Matrix Metallopeptidase 1 (MMP1), MMP1 (gene 4312)
Put plainly: BSK_BE3C_MMP1: BioMAP Diversity Plus: BE3C Assay for Matrix Metallopeptidase 1 (MMP1) Biomarker Activity (AID 2283024). The following applies: primary human bronchial epithelial cells; actives raise or lower the signal. The method in brief: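 Dose cells, wait 24 h, run MMP1 ELISA; cells are human bronchial epithelial primaries. Both increases and decreases relative to DMSO counted.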

Read-out in assay [12]: Pselectin, SELP (gene 6403)
Put plainly: BSK_4H_Pselectin: BioMAP Diversity Plus: 4H Assay for Pselectin Biomarker Activity (AID 2283026). The following applies: primary human endothelial cells (HUVEC); actives raise or lower the signal. The method, boiled down:
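Human vascular endothelium from umbilical vein; P-selectin measured by ELISA at 24 h post-dose, with cytotoxicity checked by sulforhodamine B total-protein staining in parallel cultures (0.1% SRB after 10% TCA fixation, read at 560 nm).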

The nature of assay [13]: BSK_4H_SRB: Viability Assessment in the BioMAP Diversity Plus: 4H Assay (AID 2283027).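 Note: cells exposed to compound for 24 h before staining.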 The following applies: primary human endothelial cells (HUVEC). The method, boiled down:
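Human umbilical vein endothelial cells, 24 h after chemical dosing; total protein measured by 0.1% sulforhodamine B staining after 10% TCA fixation, read at 560 nm. Bidirectional fitting against DMSO.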

Read-out in assay [14]: Thrombomodulin, THBD (gene 7056)
The assay can be described thus: BSK_3C_Thrombomodulin: BioMAP Diversity Plus: 3C Assay for Thrombomodulin Biomarker Activity (AID 2283029). The following applies: primary human endothelial cells (HUVEC); actives raise or lower the signal. The method, boiled down: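 Thrombomodulin ELISA, human primary HUVEC, 24 h post-dose; data fitted in both directions relative to DMSO.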

Assay [15] deals with human Thyroid Receptor alpha (THRa1), THRA (gene 7067) (UniProt P10827). The assay can be described thus: ATG_THRa1_TRANS: Attagene TRANS-FACTORIAL HepG2 Assay for human Thyroid Receptor alpha (THRa1) (AID 2283014; active = hit-call score of the fitted dose curve at least 0.9, where 1 is the maximum). The method, boiled down:
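Transcripts from GAL4-UAS-driven reporters, measured after 24 h compound exposure by RT-PCR plus capillary electrophoresis of 6-FAM-labeled fragments, were fitted for gain of signal relative to DMSO. Cells: transiently transfected HepG2 expressing NR-Gal4 chimeras.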

Read-out in assay [16]: Interleukin-8 (IL8), CXCL8 (gene 3576)
Put plainly: BSK_3C_IL8: BioMAP Diversity Plus: 3C Assay for Interleukin-8 (IL8) Biomarker Activity (AID 2283020). To be noted: primary human endothelial cells (HUVEC); actives raise or lower the signal. The method, boiled down:
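Human vascular endothelial cells (umbilical vein) in the 3C system; IL-8 level detected by ELISA at 24 h post-dose, with DMSO as baseline.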

Assay [17] in a line: BSK_BE3C_SRB: Viability Assessment in the BioMAP Diversity Plus: BE3C Assay (AID 2283028). To be noted: primary human bronchial epithelial cells. The method, boiled down:
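Cytotoxicity read-out: SRB (0.1%) staining of TCA-fixed (10%) human lung bronchial epithelial cells, absorbance 560 nm, 24 h post-dosing. Curves fitted both directions relative to DMSO.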

Assay [18] addresses human RAR-related Orphan Receptor gamma (RORg), RORC (gene 6097) (UniProt P51449). Put plainly: ATG_RORg_TRANS: Attagene TRANS-FACTORIAL HepG2 Assay for human RAR-related Orphan Receptor gamma (RORg) (AID 2283011; active = hit-call score of the fitted dose curve at least 0.9, where 1 is the maximum). The method, boiled down: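 Reporter transcripts from a transfected RORg-GAL4 chimera in HepG2 cells were quantified 24 h after dosing by RT-PCR, 6-FAM labelling, HpaI digestion and capillary electrophoresis; increases over DMSO baseline were fitted.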

E-selectin (Homo sapiens), sequence (P16581 whole entry, looked up): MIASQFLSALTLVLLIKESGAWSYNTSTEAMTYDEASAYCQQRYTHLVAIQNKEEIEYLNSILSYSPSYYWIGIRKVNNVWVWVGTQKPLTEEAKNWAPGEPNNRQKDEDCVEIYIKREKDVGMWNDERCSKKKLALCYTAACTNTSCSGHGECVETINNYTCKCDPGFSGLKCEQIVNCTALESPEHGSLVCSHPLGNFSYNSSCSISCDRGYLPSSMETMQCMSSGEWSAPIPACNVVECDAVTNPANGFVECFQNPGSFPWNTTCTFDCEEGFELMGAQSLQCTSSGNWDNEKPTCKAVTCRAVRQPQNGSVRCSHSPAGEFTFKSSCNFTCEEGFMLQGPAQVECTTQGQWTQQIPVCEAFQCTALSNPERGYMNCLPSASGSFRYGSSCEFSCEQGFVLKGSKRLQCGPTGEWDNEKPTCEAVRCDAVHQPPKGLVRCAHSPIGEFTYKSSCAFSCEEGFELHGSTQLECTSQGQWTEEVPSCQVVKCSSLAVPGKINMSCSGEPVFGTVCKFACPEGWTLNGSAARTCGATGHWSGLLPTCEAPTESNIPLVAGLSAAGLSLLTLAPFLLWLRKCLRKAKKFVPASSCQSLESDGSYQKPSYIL
human Retinoid X Receptor beta (RXRb), RXRB (gene 6257), sequence (P28702 whole entry, looked up): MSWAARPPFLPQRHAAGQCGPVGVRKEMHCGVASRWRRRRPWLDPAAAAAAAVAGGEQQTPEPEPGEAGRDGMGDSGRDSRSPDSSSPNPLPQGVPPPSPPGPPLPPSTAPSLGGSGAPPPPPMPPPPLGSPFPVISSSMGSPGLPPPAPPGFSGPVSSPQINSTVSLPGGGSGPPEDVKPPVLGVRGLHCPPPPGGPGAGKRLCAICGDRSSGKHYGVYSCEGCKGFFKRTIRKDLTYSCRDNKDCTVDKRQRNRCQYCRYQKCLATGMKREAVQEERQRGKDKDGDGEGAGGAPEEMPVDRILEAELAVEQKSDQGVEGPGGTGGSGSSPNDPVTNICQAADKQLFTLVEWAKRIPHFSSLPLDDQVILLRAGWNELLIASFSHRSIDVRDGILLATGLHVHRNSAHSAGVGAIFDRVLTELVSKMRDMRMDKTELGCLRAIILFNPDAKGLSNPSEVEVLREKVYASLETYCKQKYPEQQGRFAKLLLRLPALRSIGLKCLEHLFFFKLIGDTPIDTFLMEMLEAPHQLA
Retinoic acid receptor RXR-alpha (Homo sapiens), sequence (P19793 whole entry, looked up, the tested form may be a part): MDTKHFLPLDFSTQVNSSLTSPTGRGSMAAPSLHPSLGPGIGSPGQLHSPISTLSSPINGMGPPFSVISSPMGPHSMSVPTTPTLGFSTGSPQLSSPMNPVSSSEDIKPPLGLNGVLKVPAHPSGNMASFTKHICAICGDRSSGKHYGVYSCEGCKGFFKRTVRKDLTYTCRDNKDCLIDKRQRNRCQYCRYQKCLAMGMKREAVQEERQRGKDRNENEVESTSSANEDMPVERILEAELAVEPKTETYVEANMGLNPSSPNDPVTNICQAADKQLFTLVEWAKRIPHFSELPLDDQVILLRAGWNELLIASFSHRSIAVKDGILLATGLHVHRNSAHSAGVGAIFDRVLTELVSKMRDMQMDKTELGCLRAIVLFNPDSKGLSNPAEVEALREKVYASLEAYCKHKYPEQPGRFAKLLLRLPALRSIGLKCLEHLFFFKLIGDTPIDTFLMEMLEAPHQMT
human Thyroid Receptor alpha (THRa1), THRA (gene 7067), sequence (P10827 whole entry, looked up, the tested form may be a part): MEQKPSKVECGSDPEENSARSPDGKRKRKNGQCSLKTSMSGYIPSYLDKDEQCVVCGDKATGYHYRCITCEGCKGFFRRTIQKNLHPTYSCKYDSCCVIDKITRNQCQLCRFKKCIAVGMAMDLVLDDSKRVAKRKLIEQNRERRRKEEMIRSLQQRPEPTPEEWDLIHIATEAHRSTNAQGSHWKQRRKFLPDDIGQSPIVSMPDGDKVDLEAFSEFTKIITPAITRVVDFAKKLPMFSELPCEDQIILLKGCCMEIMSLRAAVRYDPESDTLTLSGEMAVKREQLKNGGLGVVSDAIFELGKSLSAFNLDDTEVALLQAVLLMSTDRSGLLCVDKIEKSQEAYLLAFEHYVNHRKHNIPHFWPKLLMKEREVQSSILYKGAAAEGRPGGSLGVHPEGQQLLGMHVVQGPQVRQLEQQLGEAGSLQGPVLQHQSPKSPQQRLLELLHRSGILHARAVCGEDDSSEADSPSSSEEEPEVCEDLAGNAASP
human Vitamin D Receptor (VDR), VDR (gene 7421), sequence (P11473 whole entry, looked up, the tested form may be a part): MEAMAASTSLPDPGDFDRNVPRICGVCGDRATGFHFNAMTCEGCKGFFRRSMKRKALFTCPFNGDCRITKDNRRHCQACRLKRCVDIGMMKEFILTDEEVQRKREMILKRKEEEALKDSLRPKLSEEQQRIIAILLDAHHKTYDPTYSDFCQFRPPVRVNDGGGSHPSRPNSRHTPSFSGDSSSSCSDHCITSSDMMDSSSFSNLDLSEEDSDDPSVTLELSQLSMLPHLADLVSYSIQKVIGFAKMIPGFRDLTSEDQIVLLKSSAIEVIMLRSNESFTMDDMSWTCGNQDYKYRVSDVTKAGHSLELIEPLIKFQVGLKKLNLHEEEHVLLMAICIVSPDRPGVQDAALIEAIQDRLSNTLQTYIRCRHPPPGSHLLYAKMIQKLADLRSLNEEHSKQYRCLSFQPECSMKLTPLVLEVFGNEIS
human RAR-related Orphan Receptor gamma (RORg), RORC (gene 6097), sequence (P51449 whole entry, looked up, the tested form may be a part): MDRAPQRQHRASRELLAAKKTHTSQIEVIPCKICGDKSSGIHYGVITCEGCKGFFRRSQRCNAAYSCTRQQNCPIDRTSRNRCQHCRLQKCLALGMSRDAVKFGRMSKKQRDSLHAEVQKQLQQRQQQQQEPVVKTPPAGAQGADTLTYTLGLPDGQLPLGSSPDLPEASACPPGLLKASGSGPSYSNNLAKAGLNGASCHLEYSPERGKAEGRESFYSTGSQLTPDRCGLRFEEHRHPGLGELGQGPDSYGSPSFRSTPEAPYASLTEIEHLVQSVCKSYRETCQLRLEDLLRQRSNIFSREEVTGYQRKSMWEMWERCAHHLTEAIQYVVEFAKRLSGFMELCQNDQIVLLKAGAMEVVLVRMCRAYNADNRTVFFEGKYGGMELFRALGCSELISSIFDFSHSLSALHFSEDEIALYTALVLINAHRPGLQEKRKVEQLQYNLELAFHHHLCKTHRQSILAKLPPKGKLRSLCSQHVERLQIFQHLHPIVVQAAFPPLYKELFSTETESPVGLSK

With `O=S(=O)(OCCOC(F)(F)F)C(F)(F)F`, the compound was called inactive in [1], in assay [2], in assay [3], in assay [4], in [5] and in assay [6]. Moreover, the outcome in [7], in [8], in assay [9], in assay [10], in [11] and in assay [12] was inactive. The result in [13] and in [14] was inactive.

For `C=C(C)C(=O)OCCC(F)(F)C(F)(F)C(F)(F)C(F)(F)C(F)(C(F)(F)F)C(F)(F)F`, the result in [1], in [2], in assay [3], in assay [4], in assay [5] and in assay [6] was inactive. The outcome in assay [7], in assay [8], in [9], in assay [10], in assay [11] and in [12] was inactive. For the same compound, the result in assay [13] and in assay [14] was inactive.

For `COC(=O)CCC(F)(F)C(F)(F)C(F)(F)C(F)(F)F`, the outcome in assay [2], in assay [15], in [3], in [4], in [5] and in assay [6] was inactive. Also, the result in assay [7], in [16], in assay [8], in [9], in [10] and in assay [11] was inactive. For the same compound, the outcome in [12], in assay [13] and in [14] was inactive.

As for `C=C(C)C(=O)OCC(F)(F)C(F)(F)C(F)(F)F`, the compound was classed as inactive in assay [1], in assay [2], in assay [3], in assay [4], in assay [5] and in assay [6]. For the same compound, the result in assay [7], in assay [16], in assay [8], in assay [9], in assay [10] and in assay [11] was inactive. The result in assay [12], in assay [13] and in [14] was inactive.

As for `OCCCC(F)(F)C(F)(F)C(F)(F)F`, the call in assay [1], in assay [2], in [3], in [4], in assay [5] and in [6] was inactive. The result in [7], in [8], in assay [9], in assay [10], in assay [11] and in [12] was inactive. The result in [13] and in [14] was inactive.

For `COC(=O)C1CCC(C(=O)OC)CC1` (stereo unspecified), the compound was classed as inactive in [1], in assay [2], in [15] and in assay [9].

Turning to `O=C(CC(=O)C(F)(F)C(F)(F)F)C(F)(F)F`, the result in assay [1], in assay [2], in [15], in assay [3], in assay [4] and in assay [6] was inactive. Further, the result in assay [7], in [8], in [9], in assay [10], in [11] and in assay [12] was inactive. For the same compound, the result in [13], in [17] and in assay [14] was inactive. Besides, in [5], the AC50 was 30 µM (active) and 21.7 µM (active).

In the case of `CC/C=C\CCOC(C)=O`, the result in assay [18] and in [9] was inactive.

For the compound `FC(F)(F)C(F)(F)C(F)(F)C(F)(F)C(F)(F)C(F)(F)C(F)(F)Br`, the outcome in assay [1], in assay [15], in assay [3], in assay [4], in assay [5] and in [6] was inactive. The result in assay [7], in assay [16], in assay [8], in assay [9], in assay [10] and in assay [11] was inactive. Besides, the outcome in assay [12], in [13], in assay [17] and in assay [14] was inactive. Further, in assay [14], the concentration at half-maximal activity (AC50) is 1290 nM (active).

For orientation: AC50 means the concentration at which the activity in the assay is half-maximal.
